Assay results reported in the supplement of paper PMC4237247.

system: HeLa; test: percent cells in G2/M phase; higher = more G2/M arrest; conditions: 10 µM; 20 h; hit class: G2/M-phase inhibitor
Experimental: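 HTS of 79,827 drug-like compounds at 10 uM. HeLa cells in 384-well plates were treated for 20 h, fixed, stained with Vybrant DyeCycle Green and scanned on an Acumen eX3 cytometer to give per-well cell cycle profiles. Only G2/M hits (>=67% G2/M) are listed.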

Row | SMILES | percent cells in G2/M phase [%]
1 | COc1ccccc1NC1=CC(=O)CC(c2ccccc2)C1 (centres undefined) | 70.1
2 | CC(=O)Nc1ccc(Nc2nc(-c3c(C)nc4ccccn34)cs2)cc1 | 78
3 | COc1cc(NS(=O)(=O)c2ccc(NC(C)=O)cc2)c(OC)cc1Cl | 71
4 | O=C(O)c1ccccc1SC1CC(=O)N(c2ccc(Br)cc2)C1=O (centres undefined) | 75.3
5 | COC(=O)Nc1nc2cc(Sc3ccccc3)ccc2[nH]1 [Fenbendazole] | 66.2
6 | CC(=O)O[C@H]1C(=O)[C@@]2(C)[C@H]([C@H](OC(=O)c3ccccc3)[C@]3(O)C[C@H](OC(=O)[C@H](O)[C@@H](NC(=O)c4ccccc4)c4ccccc4)C(C)=C1C3(C)C)[C@]1(OC(C)=O)CO[C@@H]1C[C@@H]2O [Paclitaxel] | 75.7
7 | CCN(CC)CCN1C(=O)C(=O)C(=C(O)c2ccccc2)C1c1ccccc1F (centres undefined) | 68.3
8 | O=c1[nH]c(/C=C/c2ccccc2F)nc2ccccc12 | 76.3
9 | COc1ccc(/C=C/c2ccc3cccc(O)c3n2)cc1C | 71.7
10 | COC(=O)Nc1nc2ccc(SC(C)C)cc2[nH]1 [Methiazole] | 72.9
11 | COC(=O)Nc1nc2cc(C(=O)c3ccccc3)ccc2[nH]1 [Mebendazole] | 76.8
12 | COc1cc(-c2onc3ccc(Cl)cc23)cc(OC)c1OC | 78.1
13 | O=C(CSc1nc2ccc([N+](=O)[O-])cc2s1)c1ccc(Cl)cc1 | 69.3
14 | O=c1[nH]c(/C=C/c2ccccc2)nc2ccccc12 | 69.3
